Screens: PubChem BioAssay, National Center for Advancing Translational Sciences (NCATS)
Most compounds without a hit are left out; they make up all but 2.3% or so of the library.
Tau ThT inhib: qHTS for Inhibitors of Tau Fibril Formation, Thioflavin T Binding | AID 1460, 2008 | 270,000 tested, 2.1% active | recombinant tau K18 P301L, heparin-induced fibrillization, ThT fluorescence | Potency, µM (series often up to 57.4 µM), without a hit: at the top dose activity, negative = inhibition, most hits filed as inhibitors; note: potency is the fitted concentration of half-maximal effect; nearly all actives have a fitted effect of over 55% in size
Target sequence (P10636 561-689 P618L limits assumed): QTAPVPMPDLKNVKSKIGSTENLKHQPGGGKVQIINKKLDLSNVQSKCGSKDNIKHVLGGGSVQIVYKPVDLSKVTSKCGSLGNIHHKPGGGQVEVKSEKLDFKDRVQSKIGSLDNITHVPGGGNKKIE
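Using a mix of unlabeled (15 uM) and Alexa 594-labeled (0.24 uM) tau K18 P301L, heparin-triggered fibrillization over 6 hr at 37 C was scored by ThT fluorescence.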
USP1 inh: Inhibitors of USP1/UAF1: Primary Screen | recombinant USP1/UAF1, Ub-Rhodamine cleavage fluorescence | Potency, µM (doses to about 57.1 µM), without a hit: top-dose activity change, negative = inhibition, actives largely listed as inhibitors | Ubiquitin carboxyl-terminal hydrolase 1 (Homo sapiens), O94782 | 390,000 tested, 0.23% active; note: potency is the fitted concentration of half-maximal effect; nearly all actives have a fitted effect of over 60% in size
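In this screen, compounds sit with the deubiquitinase complex (1nM) for 15 min at room temperature before Ub-Rho is added at 150nM final. Fluorescence rise is then followed for 6 reads every 60 seconds.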
Tau fluor counter: Counterscreen qHTS for Inhibitors of Tau Fibril Formation, Fluorescence Polarization; tau K18 P301L (four-repeat tau fragment) Alexa594 fluorescence, heparin fibrillization; Potency, µM (highest dose often 57.7 µM), for inactives: at the top dose activity change, negative = decrease; 280,000 tested, 0.93% active; note: potency is the fitted concentration of half-maximal effect; nearly all actives have a fitted effect of over 55% in size
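Human K18 P301L tau (15 uM unlabeled plus 0.24 uM Alexa 594-labeled, final) in 100 mM sodium acetate pH 7 was mixed with compound and 20 uM heparin and incubated 6 hr at 37 C.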
Coupling enz: qHTS Assay for Inhibitors of Fructose-1,6-bisphosphate Aldolase from Giardia Lamblia: Coupling assay counterscreen; coupling enzyme system counterscreen, AmpLite Red fluorescence; activity change, negative = inhibition, % at 58.2 µM, hits read low; 290,000 tested, 0.67% active; in the data active = activity change below about -30%
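Counterscreen lacking aldolase: glyceraldehyde-3-phosphate coupling-enzyme reagent preincubated 10 min at RT with compound (at 57.5 uM final), then substrate/coupling system with AmpLite Red added; fluorescence read at 525/598 nm after 20 min RT.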
Tau fibril FP: qHTS for Inhibitors of Tau Fibril Formation, Fluorescence Polarization. 280,000 tested, 0.39% active. Potency, µM (top dose mostly 57.7 µM), for the others: at the highest dose activity, negative = inhibition, actives largely listed as inhibitors. K18 P301L tau heparin fibrillization, Alexa594 FP, 6 h. Microtubule-associated protein tau (Homo sapiens), P10636. AID 1468, 2008; note: potency is the fitted concentration of half-maximal effect; nearly all actives have a fitted effect of over 55% in size
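Quantitative HTS format: compounds meet 15 uM recombinant K18 P301L tau and Alexa 594-tau tracer in 100 mM sodium acetate pH 7; 20 uM heparin triggers fibrillization at 37 C over 6 hr; FP gives the signal.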
Starred values were filed as active, the others as inactive; ? = inconclusive; . = no result shown; [ ] = another dose, or the depositor's remark. Unless noted, calls come from the whole dose curve; as a rule, active = well fitted curve in the direction sought with a large enough effect; inconclusive = small, poorly fitted or top-dose-only effect, or another doubt; inactive = no such curve, though single readings can be large; an effect the other way counts as inactive or inconclusive. % is set by controls: 0 for no effect and ±100 for the full control effect.

SMILES	Tau ThT inhib	USP1 inh	Tau fluor counter	Coupling enz	Tau fibril FP
COc1ccc(-c2noc(CSc3nc4ccccc4[nH]3)n2)cc1	4.3%	-27.9%	-3.1%	.	-3.9%
Cc1ccc(C)c(Cn2c3ccccc3c3cnn(CC(=O)NCc4ccccc4)c(=O)c32)c1	?	-14.3%	10.8%	.	-16.0%
COc1cc(/C=N/Nc2nc(=O)[nH]nc2C)cc([N+](=O)[O-])c1O	14.1µM*	?	-23.6%	2.1	0.5%
CC(C)NC1=C(Cl)C(=O)c2ccccc2C1=O	25.1µM*	?	-28.0%	-42.4*	?
O=C(Nc1ccccc1)Nc1cc(OCC(F)(F)F)cc(OCC(F)(F)F)c1	-15.3%	-23.3%	?	-4.9	11.2µM*
Cc1ccccc1NC(=O)c1c(C)oc2ccc(O)c(CN3CCC(C)CC3)c12	-5.1%	-25.6%	-11.2%	.	-6.4%
COc1ccc(NC(=O)c2sc3nc4c(c(-c5ccc(OC)cc5)c3c2N)C(=O)CC(C)(C)C4)cc1	-14.4%	-7.2%	?	.	-6.6%
CN(Cc1ccccc1)S(=O)(=O)c1ccc2[nH]c3c(c2c1)CCCCC3	-0.5%	?	3.55µM*[quencher]	.	?
CCOC(=O)c1ccc(N=c2ssnc2Cl)cc1	28.2µM*	-3.7%	-17.6%	1.5	?
COc1cccc(/C=C/c2nc(C#N)c(NCCc3ccc(OC)c(OC)c3)o2)c1	?	-21.2%	12.6µM*[quencher]	.	?
O=C(O)COc1ccc(/C=N/NC(=O)c2ccc(-c3csc(Nc4ccc(Cl)cc4)n3)cc2)cc1	?	?	?	2.9	-4.2%
CSc1nnc(-c2cc3c(s2)-c2ccccc2CC3)o1	?	-21.9%	-24.9%	0.7	-1.7%
COc1cc(/C=C2/SC(=S)N(Cc3ccccc3)C2=O)ccc1O	.	-5.7%	.	0.7	.
CN(C)c1ccc(/C=C/C(=O)c2cccnc2)cc1	5.01µM*	28.2µM*	?	-2.9	3.7%
CCc1nn(CC(=O)N2CCC(C)CC2)c(=O)c2cc3occc3n12	10.1%	-18.3%	7.0%	.	6.3%
O=C(NCCc1ccccc1)c1c[nH]c2ccc(S(=O)(=O)Nc3ccccc3F)cc2c1=O	-5.8%	-8.7%	?	.	12.6µM*
COCc1[nH]nc2c1C(c1ccccc1Cl)C(C#N)=C(N)O2 (stereo not drawn)	-6.2%	-15.3%	-3.7%	-2.2	-3.9%
CCOC(=O)N/N=C1/C[C@@H](O)[C@@H](O)[C@@H]2[C@@H]3C(=O)N(C[C@@H]4CCCO4)C(=O)[C@H]3CC[C@@H]12	-9.2%[11.5 µM]	.	-12.0%[11.6 µM]	1.2	-13.6%[11.6 µM]
O=C(c1ccc(Cl)cc1)N1CCC(c2nc3ccccc3o2)CC1	-4.2%	-23.4%	-7.1%	.	8.1%
COc1ccccc1NS(=O)(=O)c1cccc(-n2c(O)c(C=Nc3ccccc3C(=O)O)c3ccccc3c2=O)c1	15.8µM*	?	?	4.7	-16.6%
Cc1cc(N/N=C/c2ccccc2)nc(NCc2ccccc2)n1	-12.4%	-19.1%	?	-0.1	-4.8%
CC(/C=C/c1ccco1)=N/NC(=O)c1ccc(C)nc1	.	-5.3%	-20.4%	2.1	12.9%
CCOc1ccc(C(=O)c2cn(CC(=O)Nc3ccc(F)c(F)c3)c3cc4c(cc3c2=O)OCCO4)cc1	-11.5%	-25.2%	?	.	?
CCCN1C(=O)/C(=C\c2nc3ccccc3c(=O)[nH]2)c2ccccc21	22.4µM*	-11.3%	-19.6%	1.7	1.4%
O=C(CSc1cnc2ccccc2n1)c1ccc(F)cc1	14.1µM*	?	-14.9%	2.0	-10.9%
Nc1ccc2c(c1)OC1(CCCC1)O2	12.6µM*	-11.9%	?	-4.0	-16.5%
N#C/C(=C\c1cc(O)c(O)c(O)c1)C(N)=O	?	-5.2%	-21.2%	-48.8*	-7.7%
C(=C/c1nccc2c1[nH]c1ccccc12)/c1ccc2c(c1)OCO2	?	-22.2%	7.08µM*[quencher]	-1.6	6.6%
COc1ccc2c(c1)CC/C(=C\C=C\c1ccccc1)C2=O	2.51µM*	?	-25.4%	-16.7	-8.3%
